Measured values taken from PubChem BioAssay (NCATS).
Calls of active or inactive are those of the source. Where a call stands in place of a potency, no number is given. Calls follow the shape of the dose curve; as a rule, active = well fitted inhibition curve with a large enough effect; inconclusive = small, poorly fitted or top-dose-only effect; inactive = no such curve, though single readings can be large or run the other way.

Experiment: qHTS assay for measurement of the activity of small molecule inhibitors on Zika virus induced Caspase-3 activity in human astrocytoma cells (AID 1224859)
Settings: SNB-19 ZIKV-induced caspase-3/7, luminescence, 6 h; series mostly up to 45.7 µM
Text: National Center for Advancing Translational Sciences [NCATS]
Johns Hopkins University School of Medicine
Increase in the Caspase-3 activity indicates an activation of apoptosis cell death pathway caused by Zika virus infection in certain types of neuronal cells including human neural progenitor cells (hNPCs), astrocytes, and astrocytoma cell line (SNB-19). This cell-based caspase-3 activity assay measures the increased caspase-3 activity in the astrocytoma cell line (SNB-19) after a 6-hour Zika virus infection with a luminescence readout. A decrease in the luminescence signal in this assay by small molecule treatment indicates an inhibitory effect of that small molecule on the Zika virus induced caspase-3 activity that may correlate with its effect on reduction of Zika virus caused cell death.
The medium for SNB-19 cells is composed of RPMI 1640 (ATCC, Cat.# 30-2001), 10% fetal bovine serum (FBS) (GE healthcare Life Sciences, Cat.# SH30071.03), and 1% Pen/Strep (Gibco, Cat.# 15140-122). A Caspase-Glo 3/7 assay kit (catalog number G8092; Promega, Madison, WI) was used to detect caspase-3 activity induced by Zika virus infection in human cells. The reagent mixture was reconstituted as described in the protocol from the manufacturer. Polystyrene tissue culture treated and PDL coated white plates were obtained from Greiner Bio-One (Monroe, NC). Cells were seeded in 384- or 1536-well assay plates and cultured at 37 C with 5% CO2 for 16 to 20 hours. The typical cell seeding density in the 1536-well plate assay is 250 cells/well in 3ul medium for SNB-19 cells in tissue culture treated plates. Compounds were added to cells and incubated for one hour before addition of ZIKV solution to cells (2 FFU/cell). After incubation at 37 C with 5% CO2 for 6 hours, the reagent mixture of Caspase-Glo 3/7 assay kit was added to each well, followed by incubation at room temperature for 30 minutes. The luminescence intensity of the assay plates was measured using a ViewLux plate reader (PerkinElmer). Data were normalized by using the cell-containing wells without ZIKV as a negative control (0% induction of caspase 3/7 activity) and wells containing ZIKV infected cells (Caspase-3 activity induced) as a positive control (100% induction of caspase 3 activity). The percentage inhibitions of the increased Caspase-3 activity by small molecule inhibitors were then calculated.

SMILES	Potency
CCN1CCCC1CNC(=O)c1cc(S(=O)(=O)CC)c(N)cc1OC (stereo not given)	inactive
Clc1ccc(C(c2ccccc2Cl)C(Cl)Cl)cc1 (stereo not given)	inactive
NC(CO)C(=O)NNCc1ccc(O)c(O)c1O (stereo not given)	inactive
Cc1cn([C@H]2C[C@H](N=[N+]=[N-])[C@@H](CO)O2)c(=O)[nH]c1=O	inactive
Clc1ccccc1C(c1ccccc1)(c1ccccc1)n1ccnc1	inactive
COc1cc2c(c(OC)c1OC)-c1ccc(OC)c(=O)cc1[C@@H](NC(C)=O)CC2	inactive
CC12CC3CC(C)(C1)CC(N)(C3)C2	inactive
COc1nc(C)nc(Cl)c1NC1=NCCN1	inactive
O=c1c(O)c(-c2ccc(O)c(O)c2)oc2cc(O)cc(O)c12	inactive
Cn1c(=O)c2c(ncn2C)n(C)c1=O	inactive
NC(=O)OCC(COC(N)=O)c1ccccc1	inactive
Cc1ccccc1N1C(=O)c2cc(S(N)(=O)=O)c(Cl)cc2NC1C (stereo not given)	inactive
CC(C)(Oc1ccc(C2CC2(Cl)Cl)cc1)C(=O)O (stereo not given)	inactive
Cc1cnc(C(=O)NCCc2ccc(S(=O)(=O)NC(=O)NC3CCCCC3)cc2)cn1	inactive
C[C@@H]1CC(=O)NN=C1c1ccc(NN=C(C#N)C#N)cc1	inactive
CC(C(=O)O)c1cccc(C(=O)c2ccccc2)c1 (stereo not given)	inactive
CC1(C)O[C@H]2CC(=O)OC[C@]23[C@H]2CC[C@@]4(C)[C@H](c5ccoc5)OC(=O)[C@H]5O[C@]54[C@]2(C)C(=O)C[C@@H]13	inactive
Nc1nc2c(ncn2COC(CO)CO)c(=O)[nH]1	inactive
Clc1ccc2nsnc2c1NC1=NCCN1	inactive
CC1COc2c(N3CCN(C)CC3)c(F)cc3c(=O)c(C(=O)O)cn1c23 (stereo not given)	inactive

SMILES	Potency
CCC1(c2ccccc2)C(=O)NCNC1=O	inactive
COc1ccccc1N1CCN(CC(O)COc2cccc3ccccc23)CC1 (stereo not given)	inactive
CS(=O)(=O)Nc1ccc([N+](=O)[O-])cc1Oc1ccccc1	inactive
CC(C)C(=O)Nc1ccc([N+](=O)[O-])c(C(F)(F)F)c1	inactive
COc1ccc2[nH]cc(CCNC(C)=O)c2c1	inactive
COc1cc2nc(N3CCN(C(=O)C4COc5ccccc5O4)CC3)nc(N)c2cc1OC (stereo not given)	inactive
CC#C[C@]1(O)CC[C@H]2[C@@H]3CCC4=CC(=O)CCC4=C3[C@@H](c3ccc(N(C)C)cc3)C[C@@]21C	inactive
CN1C(C(=O)Nc2ccccn2)=C(O)c2ccccc2S1(=O)=O	inactive
OCCN(CCO)c1nc(N2CCCCC2)c2nc(N(CCO)CCO)nc(N3CCCCC3)c2n1	inactive
CN1CCN2c3ccccc3Cc3ccccc3C2C1 (stereo not given)	inactive
CN1CCC(=C2c3ccccc3C=Cc3ccccc32)CC1	inactive
CC(CCc1ccc(O)cc1)NCCc1ccc(O)c(O)c1 (stereo not given)	inactive
CC(C)Cc1ccc(C(C)C(=O)O)cc1 (stereo not given)	inactive
COc1ccccc1OCCNCC(O)COc1cccc2[nH]c3ccccc3c12 (stereo not given)	inactive
COc1ccc(CCN(C)CCCC(C#N)(c2ccc(OC)c(OC)c2)C(C)C)cc1OC (stereo not given)	inactive
Fc1ccc([C@@H]2CCNC[C@H]2COc2ccc3c(c2)OCO3)cc1	inactive
CC(C)(C)C(=O)Oc1ccc(S(=O)(=O)Nc2ccccc2C(=O)NCC(=O)O)cc1	inactive
CN(C)C(=O)C(CCN1CCC(O)(c2ccc(Cl)cc2)CC1)(c1ccccc1)c1ccccc1	inactive
Nc1nnc(-c2cccc(Cl)c2Cl)c(N)n1	inactive
CN1C2CCC1CC(OC(=O)C(CO)c1ccccc1)C2 (stereo not given)	inactive
